# Screening data (PubChem BioAssay)
# Sampled rows, rich in hits. Any-hit rate of the full collection: about 18%.
# TDP1 block – blocks human tyrosyl-DNA phosphodiesterase 1. recombinant TDP1, AlphaScreen DNA substrate cleavage. 350,000 tested, 0.28% active. Potency, µM (series often up to 130 µM), for inactives: at the top dose activity change, negative = inhibition, most hits filed as inhibitors; also: potency is read from the fitted curve at half-maximal effect; % is scaled to controls: 0 for no effect and ±100 for the full control effect; nearly all actives have a fitted effect of over 40% in size
# Target sequence (Q9NUW8 whole entry, looked up): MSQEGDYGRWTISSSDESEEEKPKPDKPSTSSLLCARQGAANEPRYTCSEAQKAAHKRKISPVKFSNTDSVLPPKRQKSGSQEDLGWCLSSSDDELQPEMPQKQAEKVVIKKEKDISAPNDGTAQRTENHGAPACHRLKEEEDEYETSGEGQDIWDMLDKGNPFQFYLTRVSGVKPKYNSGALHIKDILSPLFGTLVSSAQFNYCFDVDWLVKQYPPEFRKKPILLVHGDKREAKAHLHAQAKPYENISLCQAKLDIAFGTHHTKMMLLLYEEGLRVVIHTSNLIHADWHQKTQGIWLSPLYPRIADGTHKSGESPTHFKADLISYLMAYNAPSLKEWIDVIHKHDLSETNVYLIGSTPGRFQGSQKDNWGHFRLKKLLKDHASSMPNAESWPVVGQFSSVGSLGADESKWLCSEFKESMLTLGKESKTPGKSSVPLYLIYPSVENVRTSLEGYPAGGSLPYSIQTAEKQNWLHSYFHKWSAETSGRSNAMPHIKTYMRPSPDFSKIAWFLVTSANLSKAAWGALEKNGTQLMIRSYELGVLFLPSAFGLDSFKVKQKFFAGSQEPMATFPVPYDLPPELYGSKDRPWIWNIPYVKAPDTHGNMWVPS
#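 Signal: AlphaScreen proximity between streptavidin donor and anti-FITC acceptor beads on intact substrate. Reaction: Tdp1 1 nM, substrate 15 nM final, 5 min RT after 15 min compound preincubation.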
# HepG2 tox – kills HepG2 cells in TGF-b inhibitor counter-screen; HepG2 CAGA-GFP viability, ATP luminescence, 18 h; Potency, µM (highest dose often 46.1 µM), for inactives: at the top dose activity change, negative = cytotoxicity, usual class: cytotoxic; 410,000 tested, 0.76% active; also: potency is read from the fitted curve at half-maximal effect
#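 CellTiter-Glo luminescence gave cytotoxicity after 18 hours at 37 degrees C. The cells were HepG2 CAGA-GFP in 1% FBS DMEM, stimulated with 500 pg/mL TGF-beta after compound addition. %Activity was normalised to no-cell wells (complete cell-killing) and DMSO (no toxicity), and curves were fitted and classified.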
# IL1B secr inh – inflammasome signaling inhibition, IL-1 beta readout; activity change, % at 57.5 µM; 360,000 tested, 4.7% active; THP-1 LPS/ATP IL-1B secretion, AlphaLISA, 16 h; hits give low values; in the data active = activity change below about -50%; inconclusive = mostly about -30% to -49%; also: % is scaled to controls: 0 for no effect and ±100 for the full control effect
#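 Secreted IL-1B measured by AlphaLISA bead assay after 16 h compound exposure of THP-1 cells; compounds (final up to 57.5 uM) added 1 h before LPS (250 ng/mL) and ATP (1.25 mM) stimulation; lower signal means less secretion.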
# DT40 TDP1 no CPT – qHTS for Inhibitors of human tyrosyl-DNA phosphodiesterase 1 (TDP1): qHTS in cells in absence of CPT | 420,000 tested, 15% active | DT40 Tdp1-/- hTDP1 cells, no CPT, ATP luminescence, 48 h | Potency, µM (series often up to 46.2 µM), for the others: at the top dose activity change, negative = growth inhibition, actives largely listed as inhibitors; also: potency is read from the fitted curve at half-maximal effect; % is scaled to controls: 0 for no effect and ±100 for the full control effect; nearly all actives have a fitted effect of over 55% in size
#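 No-CPT arm: Tdp1-/-;hTDP1 DT40 cells (400/well) plus compounds, incubated ≥48 hr at 37 °C. Readout CellTiter-Glo luminescence.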
# TGFb inhibitor – blocks TGF-b signaling; 410,000 tested, 1.2% active; HepG2 CAGA-GFP TGF-b/SMAD3 reporter, GFP fluorescence, 18 h; TGF-beta stimulated, 500 pg/mL final; Potency, µM (titrated, usually from 46.1 µM), without a hit: at the top dose activity, negative = inhibition, usual class: inhibitors; AID 588855; also: potency is read from the fitted curve at half-maximal effect; % is scaled to controls: 0 for no effect and ±100 for the full control effect; nearly all actives have a fitted effect of over 65% in size
#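 Inhibition was scored as loss of TGF-beta-induced (500 pg/mL final, 18 hours, 37 degrees C) GFP in HEPG2 cells carrying a CAGA-GFP reporter, in DMEM with 1% FBS. Well GFP was summed per cell; Activity was normalised to unstimulated and stimulated DMSO wells, then concentration-response fitting.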
# DT40 TDP1 CPT – DT40-hTDP1 cell growth loss with CPT; chicken DT40 Tdp1-/-;hTDP1 cells + 20 nM CPT, ATP luminescence, 48 h; Potency, µM (series often up to 46.2 µM), for the others: top-dose activity change, negative = growth inhibition, hits mostly inhibitors; 420,000 tested, 12% active; AID 686979; also: potency is read from the fitted curve at half-maximal effect; % is scaled to controls: 0 for no effect and ±100 for the full control effect; nearly all actives have a fitted effect of over 55% in size
#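 Chicken DT40 Tdp1-/- cells stably complemented with human TDP1 were seeded at 400 cells/well in medium containing 20 nM camptothecin, exposed to pin-transferred compounds, and grown at 37 °C for at least 48 hr. Viability was read as ATP luminescence.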
# Starred values were filed as active, the others as inactive; i = inactive; ? = inconclusive; . = not tested or not shown; [ ] = dose if it differs, or a comment. Unless noted, calls follow the shape of the dose curve; as a rule, active = well fitted curve in the direction sought with a large enough effect; inconclusive = small, poorly fitted or top-dose-only effect, or another doubt; inactive = no such curve, though single readings can be large; an effect the other way counts as inactive or inconclusive.
SMILES,TDP1 block,HepG2 tox,IL1B secr inh,DT40 TDP1 no CPT,TGFb inhibitor,DT40 TDP1 CPT
COC(=O)[C@]12CCCCC=C1N(Cc1ccccc1)C(=O)[C@H](CC(=O)N1CCN(C(=O)c3ccco3)CC1)C2,.,.,-3.2,?,.,?
O=[N+]([O-])c1ccc(NCc2ccc(Cl)cc2)nc1,1.3%,-21.2%,-77.7*,-9.1%,-23.2%,-1.6%
COc1cc(Cl)c(C)cc1NC(=O)CCc1nc2cccnc2n1-c1ccccc1,9.0%,-8.7%,.,?,-7.9%,?
CCOC(=O)C1CCN(c2ncnc3cc(OC)c(OC)cc23)CC1,5.2%,-2.9%,-19.0,20.6µM*,13.3%,?
O=C(NCCn1ccc2ccccc21)c1cccc([N+](=O)[O-])c1,4.6%,-8.6%,0.0,23.1µM*,-18.7%,29.1µM*
COc1ccc(-c2ccc3c(c2)S(=O)(=O)c2cccc(C(=O)NCCOc4ccccc4Cl)c2C3=O)cc1OC,28.2µM*,-51.0%,158.7,23.1µM*,3.5%,23.1µM*
Cc1nnc(N2CCCC(C(=O)NCCc3ccccc3)C2)c2nn(-c3ccccc3)c(C)c12 (centres undefined),2.8%,-33.9%,.,18.4µM*,-27.9%,?
CCN(Cc1ccccc1)c1cc2c(c3c1ccn3C)C1CCC2C1 (centres undefined),.,-32.1%,-6.0,23.1µM*,?,23.1µM*
Cc1cc(C)c(C(=O)/C=C/C=C/c2ccccc2)c(=O)[nH]1,2.7%,-28.6%,-79.5*,-28.1%,-1.1%,-22.6%
Cc1ccccc1CNC(=O)c1ccc2c(c1)N(Cc1ccccc1)CCS2,1.0%,-13.2%,.,20.6µM*,.,?
CCC1CN(CCC(=O)NC2CCOC(C)(C)C2)Cc2cc(OC)ccc2O1 (centres undefined),.,.,.,-5.4%,.,3.6%[9.04 µM]
CCOc1ccc(CNC(=O)C2CCCCN2S(=O)(=O)c2ccc(F)cc2)cc1OC (centres undefined),0.0%,-14.6%,.,?,-6.5%,-26.1%
CCCCOC(=O)c1ccc(NC(=O)C(=O)NCc2ccncc2)cc1,0.0%,16.0%,23.9,23.1µM*,5.0%,23.1µM*
O=C(Nc1cc(Cl)ccc1Cl)c1cc(S(=O)(=O)NCCc2ccccc2)ccc1F,5.2%,-39.0%,.,16.4µM*,?,?
O=C(Cc1csc(NC(=O)Nc2cccc(Cl)c2)n1)NC1CCCC1,0.1%,-17.2%,-16.9,?,?,?
CCc1ccc(CNC(=O)c2cnc3c(C)cccn3c2=O)cc1,-9.3%,-8.5%,.,?,8.3%,5.6%
O=C(NCCc1cccc(F)c1)C1CCN(S(=O)(=O)c2ccc(F)cc2)CC1,.,-6.1%,5.1,-3.2%,9.2%,-0.6%
O=S(=O)(c1ccc(SCc2ccccc2)nc1)N1CCCCC1,1.0%,-0.2%,-15.5,-10.1%,-0.2%,-15.7%
COc1ccccc1-c1nnc(SCC(=O)c2ccc(C3CCCCC3)cc2)n1Cc1ccco1,6.8%,-32.5%,-18.6,23.1µM*,0.0%,23.1µM*
CCNC(=O)COC(=O)C1C(C(=O)OCC)=C(C)NC(C)=C1C(=O)OCC,1.0%,-5.5%,0.0,0.1%,2.6%,0.5%
CCN(CC)C(=O)[C@H]1C[C@H](CC(=O)NCc2cccc(C(F)(F)F)c2)C(=O)N2CCc3c([nH]c4cc(CCC(=O)N(C)C)ccc34)[C@]12C,0.7%[56.1 µM],-2.8%,-21.3,?,-24.1%,?
CCOCC(=O)Nc1nnc(COc2ccc(Cl)cc2)s1,5.0%,4.1%,-15.4,23.1µM*,1.5%,16.4µM*
COc1ccc(SCc2cc(=O)c3cc(Cl)ccc3[nH]2)cc1,2.7%,-47.2%,.,3.66µM*,-26.4%,20.6µM*
Cn1cc(CN2CCCC(C(=O)c3cc(F)ccc3F)C2)c2ccccc21 (centres undefined),6.1%,-53.4%,-70.9*,16.4µM*,?,?
CCOC(=O)c1cnn(-c2ccc(OC)cc2)c1C1CCN(C(=O)OC(C)(C)C)CC1,-2.3%,-17.9%,.,25.9µM*,?,?
SMILES,TDP1 block,HepG2 tox,IL1B secr inh,DT40 TDP1 no CPT,TGFb inhibitor,DT40 TDP1 CPT
NC(=S)N/N=C/c1ccccc1,0.0%,-16.8%,15.2,-22.8%,?,-2.3%
O=C(O)c1ccc(N=Nc2c(-c3ccccc3)[nH]oc2=O)cc1,.,8.2%,23.6,-13.7%,3.0%,1.1%
COc1cc(SC)ccc1C(=O)NC1CCCc2ccccc21 (centres undefined),-16.7%,-32.5%,-16.4,?,?,?
CSCCC(=O)N(C)CC1CCCN(CCc2cccc(C(F)(F)F)c2)C1 (centres undefined),.,7.0%,-6.6,-15.3%,-4.7%,-8.2%
Cc1ccc(NC(C#N)c2ccccc2OCc2ccccc2)cc1 (centres undefined),-3.8%,-6.2%,30.7,?,-2.2%,?
CCOc1cccc(C2CC(=O)Nc3cc(OC)c(OC)cc32)c1 (centres undefined),.,-13.5%,9.2,?,-3.3%,?
COc1ccccc1C(=O)NC(=O)COC(=O)CNC(=O)c1ccc(Cl)cc1Cl,-2.5%,-10.0%,21.9,-2.8%,-0.4%,13.3%
COc1ccccc1C(c1nnnn1C(C)(C)C)N1CCCc2ccccc21 (centres undefined),0.5%,-81.2%,-9.2,?,-6.3%,?
O=c1[nH]c(-c2cccnc2)nc2sc(-c3ccccc3)cc12,7.7%,-22.9%,16.3,0.517µM*,-0.7%,0.517µM*
COC(=O)c1c(C(=O)OC)c(-c2ccc(Cl)cc2)n2c1CS(=O)(=O)C2,4.6%,-36.0%,0.7,20.6µM*,0.0%,20.6µM*
Cc1ccc(NC(=O)COc2ccccc2C(=O)NCc2ccccc2)cc1,-13.0%[56.1 µM],-20.7%,?,?,5.7%,?
